Measured values taken from PubChem BioAssay (EPA / NIEHS).
Inconclusive results are not listed. The source made the active and inactive calls. How the source made its calls, unless noted: active means hit-call score of the fitted dose curve at least 0.9, where 1 is the maximum; inconclusive means response in the unintended direction; inactive means score below 0.9.

Experiments:
[1] = tested on: SERPINA7 (gene 6906); assay: CCTE_GLTED_hTBG: CCTE's human Thyroxine-binding Globulin (TBG) Inhibition Assay, Great Lakes Toxicology and Ecology Division (GLTED) Lab (AID 2284343);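 further: active chemicals lower fluorescence versus DMSO baseline by displacing probe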
Outline: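 Steps: combine TBG with chemical; incubate 2 hours so that disruptors release ANSA; record fluorescence (380 ex, 475 em). Loss of signal was fitted against DMSO controls.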

[2] = CCTE_Mundy_HCI_iCellGluta_NOG_NeuronCount: CCTE's Neurite Outgrowth Assay in iCellGluta cells for Neuron Count, Mundy Lab (AID 2284340);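 further: cells fixed about 48 h after compound addition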
Outline: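 Neuron count read by automated high-content imaging of Hoechst 33342 and betaIII-tubulin/Alexa Fluor-488 labelling in human iPSC glutamatergic neurons. Activity fitted relative to DMSO.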

[3] = CCTE_Mundy_HCI_iCellGluta_NOG_NeuriteCount: CCTE's Neurite Outgrowth Assay in iCellGluta cells for Neurite Count, Mundy Lab (AID 2284342);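 further: chemical exposure about 48 hours starting 2 hours after plating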
[4] = Tanguay_ZF_120hpf_MO24: Oregon State University Tanguay Lab 24 Hour Post-fertilization zebrafish Assay for Mortality (AID 2284389; active means hit-call score of the fitted dose curve at least 0.9, where 1 is the maximum; inactive means score below 0.9)
Outline: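 Embryo death at 24 hpf was recorded as present or absent in Tropical 5D zebrafish, dechorionated at 4 hpf and dosed statically from 6 hpf (28C, 0.64% DMSO); 5 uM trimethyltin chloride served as positive control.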

## Cc1cc(C)c(O)c(C)c1
[1]
  outcome: inactive

## C=C(C)C(=O)OCCC(F)(F)C(F)(F)C(F)(F)C(F)(F)C(F)(F)C(F)(F)F
[2]
  outcome: inactive
[3]
  outcome: inactive
[4]
  outcome: inactive

## OCCC(F)(F)C(F)(F)C(F)(F)C(F)(F)C(F)(F)C(F)(F)F
[2]
  outcome: inactive
[3]
  outcome: inactive
[4]
  outcome: inactive

## CC[C@H](C)[C@@H](C(=O)O)n1sc2ccccc2c1=O
[1]
  AC50: 18.2 µM (active)
